An excerpt weighted towards active compounds, which were near 1.2% of everything screened.
N-glyco inh = blocks N-linked glycosylation in D54 reporter cells | D54 ERlucT glycosylation luciferase reporter, 24 h; percent of 100 nM tunicamycin response | reporter increase, % at 12.5 µM | hit rate 0.23% among 360,000 | AID 588692;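 active = mean luciferase reporter signal, scaled so untreated is 0 and the glycosylation-blocking control 100, at or above a set limit in every replicate; inconclusive = mean reaches the limit but not every replicate does; inactive = mean below the limit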;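 also: luciferase carries N-glycosylation sites so blocking glycosylation raises the light; 0% = median of neutral control wells and 100% = median of 100 nM tunicamycin wells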
CASP6 VEID inh = blocks human caspase-6 cleavage activity; P55212; purified caspase-6, Z-VEID-R110 cleavage fluorescence; inhibition, % at 12.5 µM; hit rate 0.53% among 350,000; AID 686996;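 active = mean inhibition across replicates at least about 35%, with every replicate also reaching that limit, limit read from the data; inconclusive = only one of the two criteria met; inactive = neither criterion met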;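 also: 0% = median of neutral control wells and 100% = no fluorescence left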
RAD54 inh = RAD54 (human) branch migration inhibition; RAD54 Holliday junction branch migration, FAM/BHQ fluorescence; Q92698; hit rate 0.14% among 360,000; inhibition, % at 10.4 µM;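 active = mean normalized replicate activity at least 40 and at least half of replicates scoring 40 or more; inconclusive = only one of the two criteria met; inactive = mean below 40 and under half of replicates reaching 40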;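 also: 0% = median of neutral control wells and 100% = median of positive control wells; inhibitors cause a drop in the FAM fluorescence signal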
AF4-AF9 inh = MLL-AF4/AF9 protein interaction inhibition; P42568; AlphaScreen, biotin-AF4 peptide binding to FLAG-AF9; hit rate 0.47% among 350,000; inhibition, % at 10 µM;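 active = every replicate reaching a set inhibition limit, whatever the replicate mean, cut at about 25% in these data; inconclusive = mean inhibition reaches that limit but some replicates miss it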;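 also: 0% = plate neutral control median and 100% = total signal loss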
RAD52 anneal inh = blocks human RAD52 DNA annealing | hit rate 0.46% among 360,000 | P43351 | recombinant RAD52 DNA annealing, FRET fluorescence | AID 651710 | inhibition, % at 18.7 µM;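 active = every replicate showing at least 50% inhibition; inconclusive = mean inhibition at least 50% but not in every replicate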
Rad54 DNA ctr = binds DNA, flagging false Rad54 inhibitor hits; shares compounds with RAD54 inh; Acridine orange-DNA displacement, fluorescence polarization, 20 min; AID 651673; hit rate 8% among 460; AC50, µM (highest dose often 35 µM), without a hit: at the highest dose activity change, negative = DNA binding;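 active = signal drop giving an AC50 within twice the top valid tested concentration of each sample, actives reach about 35 µM in these data; inactive = activity opposite to expected, plus the rest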;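 also: polarization loss reports compound binding to salmon sperm DNA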
* = called active by the depositor; i = inactive; ? = inconclusive; · = not tested or not shown.

SMILES | N-glyco inh | CASP6 VEID inh | RAD54 inh | AF4-AF9 inh | RAD52 anneal inh | others
NNC(=O)c1oc2nc(-c3cccs3)cc(-c3ccco3)c2c1N | 51* | 3 | ? | 0 | -10 | Rad54 DNA ctr=-3%
CC(C)NC(=O)Nc1ccc2c(c1)C(=O)N([C@H](C)CO)C[C@@H](C)[C@@H](CN(C)Cc1ccc(Oc3ccccc3)cc1)O2 | · | · | 7 | · | -10
C[C@H]1CN([C@@H](C)CO)C(=O)c2cc(-c3ccc(F)cc3)cnc2O[C@@H]1CN(C)C(=O)NC1CCCC1 | · | 0 | -8 | -4 | -6
C[C@@H]1CN([C@@H](C)CO)C(=O)c2cccc(NS(=O)(=O)c3cccs3)c2O[C@@H]1CN(C)S(=O)(=O)c1ccccc1 | · | 37* | -36 | 0 | -66
C[C@@H]1CN([C@@H](C)CO)S(=O)(=O)c2ccc(-c3cccnc3)cc2O[C@@H]1CN(C)Cc1cncnc1 | · | -3 | -13 | -1 | 0
CCOC(=O)c1c(C)n(C)c2ccc(OCC(O)CN3CCN(C)CC3)cc12 (centres undefined) | 2 | -41 | ? | 7 | 1 | Rad54 DNA ctr=-14%
CCC(=O)N1[C@@H]2c3cccc(=O)n3C[C@@H]2[C@@H](CO)[C@@H]1C(=O)N[C@@H](C)c1ccccc1 | · | -2 | · | -21 | 5
Cc1noc(C)c1NC(=O)Nc1ccc2c(c1)C(=O)N([C@@H](C)CO)C[C@H](C)[C@H](CN(C)C)OCCCC[C@@H](C)O2 | · | 1 | 5 | -1 | -25
C=C(C)C(=O)Nc1cccc(C2=NOC3(C2)C[C@@H](C(N)=O)N(C(=O)/C(C)=C/C)C3)c1 (some centres undefined) | 1 | 63* | 9 | -69 | -8
O=C(Nc1cccc(Br)c1)c1cc(S(=O)(=O)N2CCOCC2)cs1 | 2 | -2 | 52* | 1 | -2 | Rad54 DNA ctr=5%
CCN(CC)CCCNc1nc2cc(OC)c(OC)cc2c2nc(-c3cccnc3)nn12 | 11 | · | 115* | · | · | Rad54 DNA ctr=-8%
C[C@@H]1CCCCO[C@H](CN(C)S(=O)(=O)c2ccc(Cl)cc2)[C@H](C)CN([C@@H](C)CO)C(=O)c2cc(NC(=O)C3CCCCC3)ccc2O1 | · | -1 | -2 | -1 | 8
COc1cc(/C=C2\CCc3c2nc2ccccc2c3C(=O)O)cc(OC)c1OC | -4 | 49* | -4 | 3 | -13
CC(=O)Nc1sc2c(c1-c1nc3ccccc3s1)CN(C(C)C)CC2 | -15 | -5 | 67* | -4 | i | Rad54 DNA ctr=17µM*
CCN(CC)CCCNc1nc(-c2ccccc2)nc2ccccc12 | 8 | · | 85* | · | · | Rad54 DNA ctr=-8%
Cc1ccc(S(=O)(=O)Nc2ccc3c(c2)C(=O)N([C@@H](C)CO)C[C@@H](C)[C@@H](CN(C)C(=O)CCC(F)(F)F)OCCCC[C@@H](C)O3)cc1 | · | 0 | -1 | -2 | 27
COC(=O)C[C@H]1CC[C@@H]2[C@@H](COc3ccc(NC(=O)c4cccc(OC)c4)cc3C(=O)N2C)O1 | · | 1 | 9 | 1 | -5
C[C@@H]1CN([C@H](C)CO)C(=O)c2cc(NC(=O)Cc3ccccc3)ccc2O[C@@H]1CN(C)C(=O)Nc1ccccc1 | · | -1 | 7 | -3 | 6
CCN1CCCC1CNC(=O)c1cc2c(-c3cccc(OC)c3)nn(C)c2s1 (centres undefined) | 1 | · | 50* | · | · | Rad54 DNA ctr=-9%
CCN(CC)CCn1c2ccccc2c2nc3ccc([N+](=O)[O-])cc3cc21 | 70* | -3 | ? | 3 | -28 | Rad54 DNA ctr=-12%
O=C(CC1CC1)N1[C@@H](CO)[C@@H](c2ccccc2)C12CN(Cc1cc(F)ccc1F)C2 | · | 3 | · | -2 | -55
CC(C)NC(=O)Nc1cccc2c1O[C@@H](CN(C)Cc1ccc(Oc3ccccc3)cc1)[C@@H](C)CN([C@@H](C)CO)C2=O | · | -1 | -12 | 1 | 5
O=C(Nc1cccc([N+](=O)[O-])c1)c1cc(S(=O)(=O)N2CCOCC2)cs1 | -2 | 11 | 57* | 1 | -2 | Rad54 DNA ctr=-9%
O=C1O[C@@H](Cc2ccccc2)[C@H]2[C@@H]3C=CCCC=C3CN2C12CCCC2 | · | 2 | · | 0 | -160
CC(=O)NC(c1cccc([N+](=O)[O-])c1)c1ccc2cccnc2c1O (centres undefined) | -6 | 4 | -8 | 1 | -19
CCOC(=O)c1ccc(S(=O)(=O)N2CCC(C(=O)N3CCN(c4ccccc4OC)CC3)CC2)cc1 | -1 | 48* | 1 | 0 | 8
C[C@@H]1CN([C@@H](C)CO)C(=O)c2cc(-c3cncnc3)cnc2O[C@H]1CN(C)C(=O)Nc1ccc2c(c1)OCO2 | · | -1 | 9 | 0 | -5
O=C(Nc1ccccc1)c1cc(S(=O)(=O)N2CCOCC2)cs1 | 1 | · | ? | · | · | Rad54 DNA ctr=-3%

Compound activity deposited in PubChem BioAssay by Broad Institute.
